Assay outcomes as filed in PubChem.
DT40 TDP1 no CPT – qHTS for Inhibitors of human tyrosyl-DNA phosphodiesterase 1 (TDP1): qHTS in cells in absence of CPT; DT40 Tdp1-/- hTDP1 cells, no CPT, ATP luminescence, 48 h; Potency, µM (series often up to 46.2 µM), inactives show top-dose activity change, negative = growth inhibition, actives largely listed as inhibitors; 420,000 compounds, 15% hits; note: nearly all actives have a fitted effect of over 55% in size
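Chicken DT40 Tdp1-/- cells complemented with human TDP1, screened without camptothecin (DMSO vehicle only), 400 cells/well. Compounds pin-transferred, cells incubated at 37 °C for at least 48 hr. Growth read as ATP-dependent luminescence (CellTiter-Glo, 30 min at RT).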
HT1080NT lethal – qHTS for induction of synthetic lethality in tumor cells producing 2HG: qHTS for the HT-1080-NT fibrosarcoma cell line; HT-1080-NT fibrosarcoma viability, CellTiter-Glo ATP luminescence, 48 h; Potency, µM (doses to about 46.1 µM), for the others: at the top dose activity, negative = less viability, most hits filed as cytotoxic; 360,000 compounds, 1.6% hits; AID 686970, 2013;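 note: NT is the 2HG producing partner of a matched IDH1 knockdown line; 0% = DMSO-treated cells and -100% = media-only wells without cells; nearly all actives have a fitted effect of over 55% in size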
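Read-out is CellTiter-Glo luminescence after 10 minutes at room temperature, following 48 hours' compound treatment of HT-1080-NT cells (750 cells/well, RPMI, 5% FBS, 37 degrees C).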
HT1080 IDH1KD tx – qHTS for induction of synthetic lethality in tumor cells producing 2HG: qHTS for the HT-1080-IDH1KD cell line. 360,000 compounds, 2% hits. HT-1080 IDH1 knockdown viability, ATP luminescence, 48 h. AID 686971, 2013. Potency, µM (highest dose often 46.1 µM), for inactives: at the highest dose activity, negative = toxicity, most hits filed as cytotoxic;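 note: 0% = DMSO wells and -100% = cell-free medium wells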
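CellTiter-Glo luminescence after 48 h compound exposure at 37 degrees C of IDH1-knockdown HT-1080 cells in 5% FBS RPMI. %Activity scaled between DMSO wells and cell-free media wells, with curves fitted and assigned curve classes.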
KB-3-1 cytotox – qHTS assay for MDR1-selective chemotherapeutics: Primary screen using the parental adenocarcinoma cell KB-3-1; Potency, µM (highest dose often 46.1 µM), hits mostly cytotoxic; AID 1347075, 2019; KB-3-1 viability, CellTiter-Glo ATP luminescence, 72 h; 400,000 compounds, 1.4% hits; note: nearly all actives have a fitted effect of over 60% in size
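Luminescent ATP read-out (CellTiter-Glo) measures survival of drug-naive KB-3-1 cells after 72 h compound exposure at 37 °C. Titration series was screened from lowest to highest concentration, with DMSO vehicle plates as background controls.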
TDP1 cell CPT – qHTS for Inhibitors of human tyrosyl-DNA phosphodiesterase 1 (TDP1): qHTS in cells in presence of CPT; chicken DT40 Tdp1-/-;hTDP1 cells + 20 nM CPT, ATP luminescence, 48 h; Potency, µM (series often up to 46.2 µM), for the others: at the top dose activity change, negative = growth inhibition, usual class: inhibitors; 420,000 compounds, 12% hits; AID 686979, 2013; note: nearly all actives have a fitted effect of over 55% in size
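Chicken DT40 Tdp1-/- cells complemented with human TDP1, 400 cells/well, exposed to compounds plus 20 nM camptothecin for at least 48 h at 37 C; viability read as ATP content by CellTiter-Glo luminescence.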
KB-V1 MDR tox – qHTS assay for MDR1-selective chemotherapeutics: Primary screen using the drug-selected MDR subline cells KB-V1; Potency, µM (titrated, usually from 46.1 µM), usual class: cytotoxic; KB-V1 MDR cells viability, CellTiter-Glo, 72 h; 400,000 compounds, 3.4% hits; note: nearly all actives have a fitted effect of over 60% in size
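Cytotoxicity via CellTiter-Glo luminescence after 72 h compound exposure at 37 degrees C. Cells: drug-selected KB-V1 line, DMEM phenol-red free plus 10% FBS. Compounds tested at multiple concentrations; normalized data fitted to concentration-effect curves.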
Numbers without * were called inactive; i = inactive; ? = inconclusive; . = not tested or not shown; [ ] = remark or other dose. Rows were chosen to be rich in hits. Some 19% of all compounds tested hit in one or more screens of this group. Calls come from the whole dose curve; as a rule, active = well fitted curve in the direction sought with a large enough effect; inconclusive = small, poorly fitted or top-dose-only effect, or another doubt; inactive = no such curve, though single readings can be large; an effect the other way counts as inactive or inconclusive. Unless noted, % is set by controls: 0 for no effect and ±100 for the full control effect; potency is the fitted concentration of half-maximal effect.

SMILES	DT40 TDP1 no CPT	HT1080NT lethal	HT1080 IDH1KD tx	KB-3-1 cytotox	TDP1 cell CPT	KB-V1 MDR tox
Fc1ccc(-c2nc3n(n2)Cc2ccccc2-3)cc1	?	26µM*	15µM*	?	-24%	?
c1ccc(Cn2c(CNc3nc4ccccc4n3CCN3CCOCC3)nc3ccccc32)cc1	?	?	?	i	?	8.2µM*
CN(c1ccccc1C(=O)N1CCN(c2ccccc2F)CC1)S(=O)(=O)c1ccccc1	?	5%	0%	.	-8%	.
C[C@@H]1CCCCO[C@@H](CN(C)Cc2ccccc2)[C@@H](C)CN([C@H](C)CO)C(=O)c2cc(NC(=O)Nc3cccc4ccccc34)ccc2O1	21µM*	-16%	-23%	i	-12%	?
c1csc(Cc2nc(-c3ccc(-n4cccc4)cc3)no2)c1	-5%	-1%	-11%	i	2%	i
COc1ccc(C(=O)N/C(=C\c2cccc3ccccc23)C(=O)N2CCN(C)CC2)cc1	18µM*	-3%[9.24 µM]	-8%	i	?	i
Cc1onc(-c2c(F)cccc2Cl)c1C(=O)Nc1ccc(S(=O)(=O)N2CCOCC2)cc1	?	-1%	-9%	i	-25%	i
CCCc1n(CC(O)COCC2CC=CCC2)c2ccccc2[n+]1C (centres undefined)	10µM*	-5%	-9%	i	8.2µM*	i
CCCC(=O)C1=C(O)C(C(=O)OC)C(C)(C)CC1=Nc1ccc(OC)cc1 (centres undefined)	21µM*	5%	2%	i	?	?
CC(=O)c1cccc(NC(=O)CSc2nc3ccccc3nc2Cc2ccc(F)cc2)c1	-30%	.	.	.	?	.
O=C(Nc1c(C(=O)N2CCCCC2)cnn1-c1ccccc1)c1ccccc1F	4%	11%	10%	i	-18%	i
O=C(CSc1nc(N2CCCCC2)nc(N2CCCCC2)n1)c1ccccc1	?	-4%	2%	i	?	?
CN1C(=O)CC2(C)C1=CCc1scnc12 (centres undefined)	-5%	10%	14%	i	7%	i
Cc1nc2ccc(NC(=O)c3ccc([N+](=O)[O-])cc3)cc2[nH]1	16µM*	19%	?	i	?	i
Clc1ccc(C(c2nnnn2C2CCCC2)N2CCN(Cc3ccncc3)CC2)cc1 (centres undefined)	?	-10%	-14%	i	?	i
CC(=O)N1CCCc2cc(S(=O)(=O)N3CCCC3)ccc21	6%	-1%	11%	i	3%	i
Cc1ccc(NC(=O)Cn2cc3c(n2)CCCC3)c(Cl)c1	?	.	.	i	-19%	i
CSc1ccccc1NC(=O)CN(C)C(=O)c1c(C)nn(Cc2ccccc2)c1C	2%	-2%	-8%	i	3%	21µM*
N#Cc1cc2ccccc2nc1SCC(=O)Nc1ccc(S(=O)(=O)N2CCCC2)cc1	18µM*	-19%	-26%	i	21µM*	4.1µM*
COc1cccc2cc(-c3nc4sc(C(=O)Nc5ccc(F)cc5F)c(C)c4c(=O)[nH]3)c(=O)oc12	-7%	.	.	i	-13%	i
COC(=O)[C@]12CCCCC=C1N(CCC1=CCCCC1)C(=O)[C@H](CC(=O)N1CCN(C(=O)c3ccco3)CC1)C2	26µM*	-14%	-17%	i	?	i
